Assay results reported in the supplement of paper PMC10849652.
Targets with a hit are over-represented here; the source holds about 8,800 in all. About 0.5% of all pairs of compound and target were hits.

What was measured:
Experiment in all cases: log2 fold change, soluble protein after heating vs DMSO (PISA); higher = thermal stabilisation; K562 lysate, 10 uM; active = over 0.2 and 3.5 SD of the protein, either way, in both replicates (recomputed)
[1] = compound: C/C(=N\NC(=O)C1=CC(=CC=C1)S(=O)(=O)N2CCOCC2)/C3=C(C=CC(=C3)Cl)O
In short: (§1)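 Log-two fold change in thermal stability relative to solvent controls is reported from duplicates. For each sample, crude K562 extract from dounce-homogenised pellets in PBS pH 7.4 with 1 mM MgCl2, at 1 mg/mL protein, was treated with 10 μM compound for 30 min. Aliquots heated for 3 min across 48°C-58°C were pooled, brought to 0.5% NP-40 at 4°C and cleared at 21,000xg for 90 min. The supernatant was quantified by TMTpro 16plex LC-MS/MS with channel sums equalised.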

[2] = compound: C1=CC2=C(C=CC(=C2)/C=C\3/C(=O)NC(=NCC4=CC=CS4)S3)N=C1
In short: as §1

[3] = compound: C1=CC2=NC=CN=C2C=C1/C=C/3\C(=O)NC(=O)S3
In short: as §1

[4] = compound: C1=CC=C2C(=C1)C3=NNC4=CC=CC(=C43)C2=O
In short: as §1

[5] = compound: C1CCN(C1)C(=O)NC2=CC=CC(=C2)NC3=NC=C(C(=N3)NCCC4=CN=CN4)Br
In short: as §1

[6] = compound: C1CN(CCC1(CC2=CC=C(C=C2)Cl)N)C3=NC=NC4=C3C=CN4
In short: as §1

ibrutinib = compound: C=CC(=O)N1CCC[C@@H](n2nc(-c3ccc(Oc4ccccc4)cc3)c3c(N)ncnc32)C1 [ibrutinib]
In short: as §1

erlotinib = compound: C#Cc1cccc(Nc2ncnc3cc(OCCOC)c(OCCOC)cc23)c1 [erlotinib]
In short: as §1

[7] = compound: C1=CC(=CC=C1C2=NC3=C(N2)C=C(C=C3)C(=O)N)OC4=CC=C(C=C4)Cl
In short: as §1

[8] = compound: C1=CC=C(C=C1)C2=NC(=C(N2)C3=CC=NC=C3)C4=CC(=C(C=C4)Cl)O
In short: as §1

IRAK-1-4 Inhibitor I = compound: C1COCCN1CCN2C3=CC=CC=C3N=C2NC(=O)C4=CC(=CC=C4)[N+](=O)[O-] [IRAK-1-4 Inhibitor I]
In short: as §1

ralimetinib = compound: CC(C)(C)Cn1c(N)nc2ccc(-c3[nH]c(C(C)(C)C)nc3-c3ccc(F)cc3)nc21 [ralimetinib]
In short: as §1

[9] = compound: CC(C)(O)CC(=O)NCCn1ccc2ncnc(Nc3ccc(Oc4cccc(C(F)(F)F)c4)c(Cl)c3)c21
In short: as §1

[10] = compound: CC(C)C1=C2N=C(C=C(N2N=C1)NCC3=CC=CC=C3)NCCCCCCN
In short: as §1

[11] = compound: CC1=C(C(CC(=O)N1)C2=CC=C(C=C2)C(F)(F)F)C(=O)NC3=C(C=C4C(=C3)C=NN4)F
In short: as §1

[12] = compound: CC1=C(C2=C(C=C1)C(=O)C3=CC=CC=C3N2CCCN)C
In short: as §1

[13] = compound: CC1=C(C=C(C=C1)NC(=O)C2=CC(=CC=C2)N(C)C)NC(=O)C3=CC=C(C=C3)O
In short: as §1

[14] = compound: CC(=O)c1cnc2ccc(-c3cc(Cl)c(O)c(Cl)c3)nc2c1N[C@H]1CC[C@H](CN(C)C)CC1
In short: as §1

[15] = compound: CC1=C(C=C(C=C1)NC(=O)C2=CC(=CC=C2)C(C)(C)C#N)NC3=CC4=C(C=C3)N=CN(C4=O)C
In short: as §1

[16] = compound: CC1=CC=C(C=C1)SC2=C3C=C(SC3=CN=C2)C(=O)N
In short: as §1

Measured: log2 fold change

ANP32E isoform 3 (UniProt Q9BTT0)
Chain of UniProt Q9BTT0 (Q9BTT0 whole entry, looked up): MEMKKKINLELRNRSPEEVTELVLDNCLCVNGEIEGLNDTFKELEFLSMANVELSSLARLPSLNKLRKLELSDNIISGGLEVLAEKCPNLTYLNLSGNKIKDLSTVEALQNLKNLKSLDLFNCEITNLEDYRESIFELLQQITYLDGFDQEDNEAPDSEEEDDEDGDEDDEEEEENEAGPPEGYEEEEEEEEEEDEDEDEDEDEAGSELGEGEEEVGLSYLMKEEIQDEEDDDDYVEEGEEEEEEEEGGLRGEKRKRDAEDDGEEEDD
inactive: [1] -0.079 | [2] -0.002 | [3] -0.011 | [4] 0.012 | [5] 0.075 | [6] -0.01 | ibrutinib -0.065

ALKBH1 (UniProt Q13686)
Chain of UniProt Q13686 (Q13686 whole entry, looked up): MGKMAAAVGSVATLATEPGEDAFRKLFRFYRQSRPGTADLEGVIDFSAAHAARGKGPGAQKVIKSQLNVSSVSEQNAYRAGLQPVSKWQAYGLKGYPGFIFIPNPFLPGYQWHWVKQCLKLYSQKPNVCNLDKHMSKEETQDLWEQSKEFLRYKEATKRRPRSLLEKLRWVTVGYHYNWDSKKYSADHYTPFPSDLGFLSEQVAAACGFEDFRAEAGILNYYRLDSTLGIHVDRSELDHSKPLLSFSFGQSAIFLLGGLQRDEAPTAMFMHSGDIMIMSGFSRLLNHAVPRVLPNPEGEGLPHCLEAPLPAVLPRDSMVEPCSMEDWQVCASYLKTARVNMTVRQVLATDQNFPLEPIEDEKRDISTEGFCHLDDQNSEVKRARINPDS
inactive: erlotinib 0.033 | [1] -0.042 | [7] -0.02 | [2] 0.052 | [8] 0.024 | [4] -0.022 | [5] 0.211 | [6] 0.041 | IRAK-1-4 Inhibitor I -0.11 | ralimetinib 0.095 | [9] -0.1 | [10] 0.008 | [11] -0.003 | [12] -0.102 | [13] 0.093

ARL13B (UniProt Q3SXY8)
Chain of UniProt Q3SXY8 (Q3SXY8 whole entry, looked up): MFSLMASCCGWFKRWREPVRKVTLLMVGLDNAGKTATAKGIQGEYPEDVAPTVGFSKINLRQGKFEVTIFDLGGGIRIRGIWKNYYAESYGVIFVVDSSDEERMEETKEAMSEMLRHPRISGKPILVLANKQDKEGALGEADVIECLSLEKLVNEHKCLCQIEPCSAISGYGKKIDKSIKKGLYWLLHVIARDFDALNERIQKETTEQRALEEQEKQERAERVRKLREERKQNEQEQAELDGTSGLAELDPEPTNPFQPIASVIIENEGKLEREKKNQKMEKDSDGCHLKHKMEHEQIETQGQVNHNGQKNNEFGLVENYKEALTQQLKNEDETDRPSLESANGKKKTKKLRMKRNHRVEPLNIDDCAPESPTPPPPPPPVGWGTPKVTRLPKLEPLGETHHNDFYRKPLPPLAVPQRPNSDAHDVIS
inactive: erlotinib 0.043 | [1] 0.06 | [7] -0.195 | [2] -0.039 | [3] 0.118 | [8] -0.033 | [4] 0.094 | IRAK-1-4 Inhibitor I 0.038 | ibrutinib -0.001 | [14] -0.033 | ralimetinib 0.058 | [9] -0.032 | [10] 0.081 | [12] -0.002 | [15] 0.047 | [13] -0.068 | [16] 0.077

ABCC5 (UniProt O15440)
Chain of UniProt O15440 (O15440 whole entry, looked up): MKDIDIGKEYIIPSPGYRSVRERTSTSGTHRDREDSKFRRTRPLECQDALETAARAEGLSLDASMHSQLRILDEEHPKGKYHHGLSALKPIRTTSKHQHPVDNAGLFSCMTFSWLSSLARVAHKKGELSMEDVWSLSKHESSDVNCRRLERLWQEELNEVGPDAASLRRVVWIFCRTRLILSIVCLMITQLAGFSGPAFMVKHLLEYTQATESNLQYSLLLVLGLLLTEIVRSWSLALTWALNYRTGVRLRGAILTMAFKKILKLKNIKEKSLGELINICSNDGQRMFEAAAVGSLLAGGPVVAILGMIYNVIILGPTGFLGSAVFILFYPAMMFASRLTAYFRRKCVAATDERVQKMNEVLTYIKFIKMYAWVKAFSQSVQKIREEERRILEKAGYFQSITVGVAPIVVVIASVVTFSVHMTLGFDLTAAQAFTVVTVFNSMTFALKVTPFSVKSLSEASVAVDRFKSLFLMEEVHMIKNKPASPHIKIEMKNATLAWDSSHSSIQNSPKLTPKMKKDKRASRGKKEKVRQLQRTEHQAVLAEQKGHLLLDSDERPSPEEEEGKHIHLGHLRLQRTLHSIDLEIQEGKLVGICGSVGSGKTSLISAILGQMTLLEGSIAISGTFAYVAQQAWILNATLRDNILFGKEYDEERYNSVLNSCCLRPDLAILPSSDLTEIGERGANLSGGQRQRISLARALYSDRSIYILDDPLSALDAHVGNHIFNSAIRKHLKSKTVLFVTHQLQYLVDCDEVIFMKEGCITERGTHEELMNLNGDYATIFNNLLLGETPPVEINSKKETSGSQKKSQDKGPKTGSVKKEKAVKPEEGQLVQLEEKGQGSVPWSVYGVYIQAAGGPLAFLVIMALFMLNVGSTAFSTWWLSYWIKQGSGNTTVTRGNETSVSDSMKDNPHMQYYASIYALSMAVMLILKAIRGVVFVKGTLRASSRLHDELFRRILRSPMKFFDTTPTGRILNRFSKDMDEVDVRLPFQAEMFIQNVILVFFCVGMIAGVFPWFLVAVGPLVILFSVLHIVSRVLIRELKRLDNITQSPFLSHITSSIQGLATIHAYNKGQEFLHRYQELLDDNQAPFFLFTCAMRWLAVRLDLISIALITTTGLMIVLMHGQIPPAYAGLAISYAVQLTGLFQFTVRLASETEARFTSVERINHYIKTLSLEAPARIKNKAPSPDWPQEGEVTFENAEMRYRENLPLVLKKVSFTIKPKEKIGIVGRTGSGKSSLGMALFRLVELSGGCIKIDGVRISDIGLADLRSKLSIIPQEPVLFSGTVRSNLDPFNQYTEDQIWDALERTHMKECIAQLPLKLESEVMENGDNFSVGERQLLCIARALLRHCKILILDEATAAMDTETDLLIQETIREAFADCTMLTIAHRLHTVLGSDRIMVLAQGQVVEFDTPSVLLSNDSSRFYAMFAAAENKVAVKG
inactive: erlotinib 0.059 | [1] -0.581 | [7] 0.057 | [2] -0.028 | [3] -0.127 | [8] -0.112 | [4] -0.248 | [5] -0.038 | [6] 0.072 | IRAK-1-4 Inhibitor I -0.067 | ibrutinib -0.109 | [14] 0.012 | ralimetinib -0.216 | [9] -0.145 | [10] -0.015 | [12] -0.094 | [15] 0.019 | [13] 0.187 | [16] -0.019

ARHGEF2 (UniProt V9GYF0)
inactive: [1] -0.056 | [2] -0.125 | [8] 0.012 | [4] 0.078 | [5] -0.009 | [6] -0.058 | IRAK-1-4 Inhibitor I 0.062 | [14] 0.02 | ralimetinib -0.041 | [9] -0.126 | [11] -0.055 | [12] -0.011 | [13] 0.008 | [16] -0.07

ACYP2 (UniProt P14621)
Chain of UniProt P14621 (P14621 whole entry, looked up): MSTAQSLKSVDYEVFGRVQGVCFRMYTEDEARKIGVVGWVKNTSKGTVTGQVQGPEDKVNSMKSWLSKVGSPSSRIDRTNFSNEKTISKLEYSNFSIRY
inactive: erlotinib -0.057 | [1] 0.256 | [7] 0.007 | [2] -0.176 | [3] 0.002 | [8] -0.049 | [4] -0.185 | IRAK-1-4 Inhibitor I -0.011 | ibrutinib 0.086 | [14] 0.004 | ralimetinib 0.026 | [9] -0.018 | [10] 0.044 | [11] 0.047 | [15] -0.036 | [13] 0.025 | [16] 0.04

ACTG1 (UniProt K7EM38)
inactive: [5] -0.162 | [6] -0.155 | [14] -0.044 | [16] 0.152

ABCA3 (UniProt Q99758)
Chain of UniProt Q99758 (Q99758 whole entry, looked up): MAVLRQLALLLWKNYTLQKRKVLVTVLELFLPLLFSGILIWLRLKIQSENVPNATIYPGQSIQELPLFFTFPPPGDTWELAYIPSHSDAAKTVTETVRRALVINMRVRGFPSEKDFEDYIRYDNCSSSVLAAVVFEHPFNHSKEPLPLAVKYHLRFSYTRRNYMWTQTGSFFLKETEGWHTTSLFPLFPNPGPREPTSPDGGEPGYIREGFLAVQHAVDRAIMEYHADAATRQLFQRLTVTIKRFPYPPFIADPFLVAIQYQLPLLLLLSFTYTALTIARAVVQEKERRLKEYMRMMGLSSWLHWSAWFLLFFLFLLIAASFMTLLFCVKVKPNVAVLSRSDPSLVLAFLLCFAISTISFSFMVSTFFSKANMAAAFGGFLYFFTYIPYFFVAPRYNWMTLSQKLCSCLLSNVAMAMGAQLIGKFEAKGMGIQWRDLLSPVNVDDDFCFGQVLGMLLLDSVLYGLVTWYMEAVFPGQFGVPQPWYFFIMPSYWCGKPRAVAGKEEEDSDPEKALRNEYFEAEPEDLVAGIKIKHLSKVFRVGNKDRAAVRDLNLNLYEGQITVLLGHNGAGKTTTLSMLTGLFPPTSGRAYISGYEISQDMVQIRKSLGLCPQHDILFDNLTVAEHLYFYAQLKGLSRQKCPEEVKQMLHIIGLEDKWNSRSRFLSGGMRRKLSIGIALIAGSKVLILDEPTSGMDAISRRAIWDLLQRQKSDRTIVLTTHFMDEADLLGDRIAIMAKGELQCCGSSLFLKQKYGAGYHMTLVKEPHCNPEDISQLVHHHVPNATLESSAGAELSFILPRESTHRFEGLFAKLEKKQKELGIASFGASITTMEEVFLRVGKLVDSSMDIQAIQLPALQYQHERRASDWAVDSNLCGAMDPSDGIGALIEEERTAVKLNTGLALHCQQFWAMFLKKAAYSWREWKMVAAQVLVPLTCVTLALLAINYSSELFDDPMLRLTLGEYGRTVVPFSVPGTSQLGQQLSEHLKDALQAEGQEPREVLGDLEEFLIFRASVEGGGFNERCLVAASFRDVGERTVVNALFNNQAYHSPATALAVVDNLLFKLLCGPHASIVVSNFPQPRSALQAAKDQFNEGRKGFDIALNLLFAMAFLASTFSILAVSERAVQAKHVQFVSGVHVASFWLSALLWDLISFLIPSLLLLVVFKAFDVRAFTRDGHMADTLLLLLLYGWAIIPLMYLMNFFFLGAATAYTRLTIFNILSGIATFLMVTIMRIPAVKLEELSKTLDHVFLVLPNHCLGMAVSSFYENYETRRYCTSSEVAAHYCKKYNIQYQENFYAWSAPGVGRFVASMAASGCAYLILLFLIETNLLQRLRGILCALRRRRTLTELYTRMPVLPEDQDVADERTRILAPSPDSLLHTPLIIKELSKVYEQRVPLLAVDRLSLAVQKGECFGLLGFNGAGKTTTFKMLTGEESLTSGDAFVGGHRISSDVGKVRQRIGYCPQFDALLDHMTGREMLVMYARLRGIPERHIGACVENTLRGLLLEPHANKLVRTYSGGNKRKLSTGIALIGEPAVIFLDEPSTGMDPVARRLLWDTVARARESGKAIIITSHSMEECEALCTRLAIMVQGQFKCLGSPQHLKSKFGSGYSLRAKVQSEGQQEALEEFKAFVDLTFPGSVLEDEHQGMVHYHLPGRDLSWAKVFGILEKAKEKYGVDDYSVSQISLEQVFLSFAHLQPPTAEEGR
inactive: erlotinib -0.022 | [1] -0.028 | [7] -0.033 | [2] 0.036 | [3] -0.096 | [8] 0.037 | [4] 0.211 | [5] -0.118 | [6] 0 | IRAK-1-4 Inhibitor I 0.114 | ibrutinib -0.036 | [14] -0.002 | ralimetinib -0.041 | [9] -0.13 | [10] -0.023 | [12] -0.112 | [15] 0.062 | [13] -0.028 | [16] 0.128

ALG3 (UniProt Q92685)
Chain of UniProt Q92685 (Q92685 whole entry, looked up): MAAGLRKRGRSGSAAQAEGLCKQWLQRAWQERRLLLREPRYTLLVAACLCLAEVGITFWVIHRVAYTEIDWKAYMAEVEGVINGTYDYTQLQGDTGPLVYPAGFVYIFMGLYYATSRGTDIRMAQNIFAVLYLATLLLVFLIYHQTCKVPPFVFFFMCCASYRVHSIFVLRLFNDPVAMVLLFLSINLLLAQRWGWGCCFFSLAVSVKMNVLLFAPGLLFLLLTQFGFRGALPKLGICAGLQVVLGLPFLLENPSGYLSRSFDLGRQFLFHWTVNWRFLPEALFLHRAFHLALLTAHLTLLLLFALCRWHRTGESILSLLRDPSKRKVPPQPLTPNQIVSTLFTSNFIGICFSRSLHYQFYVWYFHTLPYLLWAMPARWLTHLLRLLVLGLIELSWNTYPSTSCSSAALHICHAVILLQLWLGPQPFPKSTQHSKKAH
inactive: erlotinib 0.19 | [1] -0.117 | [7] -0.12 | [2] -0.037 | [3] 0.056 | [8] -0.016 | [4] -0.182 | [5] -0.103 | [6] -0.037 | IRAK-1-4 Inhibitor I 0.019 | ibrutinib -0.163 | [14] 0.03 | ralimetinib -0.007 | [9] -0.032 | [10] -0.278 | [12] 0.014 | [15] -0.024 | [13] 0.042 | [16] 0.03

ADD1 isoform 4 (UniProt P35611)
inactive: erlotinib -0.016 | [1] -0.059 | [7] 0.011 | [2] 0.089 | [3] -0.088 | [8] -0.081 | [4] -0.025 | [5] 0.028 | [6] -0.009 | IRAK-1-4 Inhibitor I 0.093 | ibrutinib 0.214 | [14] 0.003 | ralimetinib -0.104 | [9] -0.356 | [10] 0.056 | [12] 0.004 | [13] 0.017 | [16] -0.341
